In PubChem BioAssay AID1159580 (chemical genetic matrix, 2015):
Among all 5,500 compounds or so, about 2,000 (36%) were called active. Not shown: some 18% with an inconclusive outcome. Cut-off read from the data, not from the text of the source: active = normalized growth mostly below about 0.91 (no sharp cut-off); inconclusive = no clear call, values can overlap the other calls; inactive = mostly above about 0.92. The list shows a part of the results.

Assay: chemical genetic growth profiling, strain panel (AID 1159580);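 note: tested at 20 µM; growth read once vehicle control cultures reached saturation at 30 °C; 1 = growth at the plate median or of vehicle wells; lower values mean less growth of the strain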
Settings: growth OD

Measured: normalized growth

CS(=O)(=O)c1ccc(C2=C(c3ccccc3)C(=O)OC2)cc1
inactive: S. cerevisiae deletion strains, locus YJR066W, strain TOR1, hits give low values 0.97 | S. cerevisiae deletion strains, locus YJR075W, strain HOC1, hits give low values 0.992 | S. cerevisiae deletion strains, locus YKL009W, strain mrt4, hits give low values 0.949 | S. cerevisiae deletion strains, locus YKL068W, hits give low values 0.983 | S. cerevisiae deletion strains, locus YKL085W, strain MDH1 (second series), hits give low values 0.979 | S. cerevisiae deletion strains, locus YKL085W, strain MDH1, hits give low values 0.979 | S. cerevisiae deletion strains, locus YKL160W, strain elf1, hits give low values 0.988 | S. cerevisiae deletion strains, locus YKL190W, strain CNB1, hits give low values 0.98 | S. cerevisiae deletion strains, locus YKR001C, strain vps1, hits give low values 0.987 | S. cerevisiae deletion strains, locus YKR026C, strain gcn3, hits give low values 0.983 | S. cerevisiae deletion strains, locus YKR091W, strain srl3, hits give low values 0.961 | S. cerevisiae deletion strains, locus YLL001W, strain dnm1, hits give low values 0.999 | S. cerevisiae deletion strains, locus YLL026W, hits give low values 0.985 | S. cerevisiae deletion strains, locus YLL041C, strain sdh2, hits give low values 0.994 | S. cerevisiae deletion strains, locus YLR027C, strain aat2, hits give low values 0.978 | S. cerevisiae deletion strains, locus YLR039C, strain RIC1, hits give low values 0.951 | S. cerevisiae deletion strains, locus YLR058C, strain SHM2, hits give low values 1 | S. cerevisiae deletion strains, locus YLR102C, strain apc9, hits give low values 0.992 | S. cerevisiae deletion strains, locus YLR113W, strain HOG1, hits give low values 1.01 | S. cerevisiae deletion strains, locus YLR221C, strain rsa3, hits give low values 0.974 | S. cerevisiae deletion strains, locus YLR258W, strain gsy2, hits give low values 0.988 | S. cerevisiae deletion strains, locus YLR262C, strain YPT6 (second series), hits give low values 0.96 | S. cerevisiae deletion strains, locus YLR262C, strain YPT6, hits give low values 0.965 | S. cerevisiae deletion strains, locus YLR268W, strain sec22, hits give low values 0.971 | S. cerevisiae deletion strains, locus YLR320W, strain mms22, hits give low values 0.991 | S. cerevisiae deletion strains, locus YLR330W, strain CHS5, hits give low values 0.986 | S. cerevisiae deletion strains, locus YLR342W, strain FKS1 (second series), hits give low values 1.01 | S. cerevisiae deletion strains, locus YLR342W, strain FKS1, hits give low values 0.966 | S. cerevisiae deletion strains, locus YLR357W, strain rsc2, hits give low values 0.955 | S. cerevisiae deletion strains, locus YLR370C, strain arc18, hits give low values 0.971 | S. cerevisiae deletion strains, locus YLR371W, strain rom2, hits give low values 0.981 | S. cerevisiae deletion strains, locus YLR384C, strain iki3, hits give low values 0.992 | S. cerevisiae deletion strains, locus YLR418C, strain cdc73, hits give low values 0.987 | S. cerevisiae deletion strains, locus YML016C, strain PPZ1, hits give low values 1 | S. cerevisiae deletion strains, locus YML032C, strain rad52, hits give low values 0.97 | S. cerevisiae deletion strains, locus YML120C, strain ndi1, hits give low values 0.959 | S. cerevisiae deletion strains, locus YML124C, strain tub3, hits give low values 0.989 | S. cerevisiae deletion strains, locus YMR058W, strain fet3, hits give low values 0.978 | S. cerevisiae deletion strains, locus YMR078C, strain ctf18, hits give low values 0.985 | S. cerevisiae deletion strains, locus YMR125W, strain sto1, hits give low values 0.961 | S. cerevisiae deletion strains, locus YMR129W, hits give low values 0.988 | S. cerevisiae deletion strains, locus YMR205C, strain PFK2, hits give low values 0.986 | S. cerevisiae deletion strains, locus YMR223W, strain ubp8, hits give low values 0.982 | S. cerevisiae deletion strains, locus YMR231W, strain pep5, hits give low values 0.992 | S. cerevisiae deletion strains, locus YMR263W, strain SAP30, hits give low values 0.958 | S. cerevisiae deletion strains, locus YMR307W, strain GAS1, hits give low values 0.998 | S. cerevisiae deletion strains, locus YNL067W, strain RPL9B, hits give low values 0.953 | S. cerevisiae deletion strains, locus YNL071W, strain lat1, hits give low values 0.979 | S. cerevisiae deletion strains, locus YNL128W, strain TEP1, hits give low values 0.985 | S. cerevisiae deletion strains, locus YNL153C, strain GIM3, hits give low values 0.994 | S. cerevisiae deletion strains, locus YNL183C, strain NPR1, hits give low values 0.984 | S. cerevisiae deletion strains, locus YNL209W, strain ssb2, hits give low values 0.951 | S. cerevisiae deletion strains, locus YNL233W, strain BNI4, hits give low values 0.992 | S. cerevisiae deletion strains, locus YNL248C, strain rpa49, hits give low values 0.965 | S. cerevisiae deletion strains, locus YNL250W, strain rad50, hits give low values 0.995 | S. cerevisiae deletion strains, locus YNL271C, strain bni1, hits give low values 0.971 | S. cerevisiae deletion strains, locus YNL298W, strain CLA4, hits give low values 0.99 | S. cerevisiae deletion strains, locus YNL307C, strain MCK1, hits give low values 0.986 | S. cerevisiae deletion strains, locus YNL322C, strain KRE1 (second series), hits give low values 0.97 | S. cerevisiae deletion strains, locus YNL322C, strain KRE1, hits give low values 0.994 | S. cerevisiae deletion strains, locus YNR049C, strain mso1, hits give low values 0.964 | S. cerevisiae deletion strains, locus YNR052C, strain pop2, hits give low values 0.975 | S. cerevisiae deletion strains, locus YOL006C, strain TOP1, hits give low values 0.91 | S. cerevisiae deletion strains, locus YOL012C, strain htz1 1.22 | S. cerevisiae deletion strains, locus YOL147C, strain pex11, hits give low values 0.995 | S. cerevisiae deletion strains, locus YOR001W, strain rrp6, hits give low values 0.979 | S. cerevisiae deletion strains, locus YOR061W, strain CKA2, hits give low values 1 | S. cerevisiae deletion strains, locus YOR069W, strain VPS5, hits give low values 1 | S. cerevisiae deletion strains, locus YOR070C, strain gyp1, hits give low values 0.977 | S. cerevisiae deletion strains, locus YOR080W, strain dia2, hits give low values 0.962 | S. cerevisiae deletion strains, locus YOR083W, strain WHI5, hits give low values 0.975 | S. cerevisiae deletion strains, locus YOR106W, strain vam3, hits give low values 0.968 | S. cerevisiae deletion strains, locus YOR136W, strain idh2, hits give low values 0.992 | S. cerevisiae deletion strains, locus YOR144C, strain elg1, hits give low values 0.975 | S. cerevisiae deletion strains, locus YOR184W, strain ser1, hits give low values 0.975 | S. cerevisiae deletion strains, locus YOR231W, strain MKK1, hits give low values 1.03 | S. cerevisiae deletion strains, locus YOR265W, strain rbl2, hits give low values 0.973 | S. cerevisiae deletion strains, locus YOR270C, strain vph1, hits give low values 0.933 | S. cerevisiae deletion strains, locus YOR290C, strain snf2, hits give low values 0.972 | S. cerevisiae deletion strains, locus YOR316C, strain cot1, hits give low values 0.987 | S. cerevisiae deletion strains, locus YPL051W, strain arl3, hits give low values 0.986 | S. cerevisiae deletion strains, locus YPL055C, strain LGE1, hits give low values 0.957 | S. cerevisiae deletion strains, locus YPL078C, strain atp4, hits give low values 0.986 | S. cerevisiae deletion strains, locus YPL106C, strain sse1, hits give low values 0.942 | S. cerevisiae deletion strains, locus YPL240C, strain hsp82, hits give low values 0.969 | S. cerevisiae deletion strains, locus YPL241C, strain CIN2, hits give low values 0.994 | S. cerevisiae deletion strains, locus YPL256C, strain CLN2, hits give low values 1.06 | S. cerevisiae deletion strains, locus YPR141C, strain kar3, hits give low values 0.98 | S. cerevisiae deletion strains, locus YPR163C, strain tif3, hits give low values 0.989 | S. cerevisiae deletion strains, locus YPR167C, strain met16, hits give low values 0.978 | S. cerevisiae deletion strains, strain wtn01, hits give low values 0.985 | S. cerevisiae strains, strain wild type, hits give low values 0.989
